High-throughput results (PubChem)
In the library only some 11% were active in any assay of this set; here they are far more common.
Gal4-VP16 FLuc = Gal4-VP16 reporter inhibition counter-screen. Drosophila S2 Gal4-VP16 UAS-luciferase, luminescence, 20 h. Potency, µM (top dose mostly 53.6 µM), hits mostly inhibitors. 310,000 tested, 3.5% active. AID 2546;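 also: Gal4-VP16 expression switched on by copper sulfate through the metallothionein promoter; nearly all actives have a fitted effect of over 50% in size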
RORg inh = inhibitors of mouse ROR gamma transcriptional activity | P51450 | Drosophila S2 Gal4-RORgamma UAS-luciferase reporter, 20 h | Potency, µM (series often up to 53.6 µM), usual class: inhibitors | 310,000 tested, 5.4% active | AID 2551; also: nearly all actives have a fitted effect of over 60% in size
Target sequence (P51450 whole entry, looked up, the tested form may be a part): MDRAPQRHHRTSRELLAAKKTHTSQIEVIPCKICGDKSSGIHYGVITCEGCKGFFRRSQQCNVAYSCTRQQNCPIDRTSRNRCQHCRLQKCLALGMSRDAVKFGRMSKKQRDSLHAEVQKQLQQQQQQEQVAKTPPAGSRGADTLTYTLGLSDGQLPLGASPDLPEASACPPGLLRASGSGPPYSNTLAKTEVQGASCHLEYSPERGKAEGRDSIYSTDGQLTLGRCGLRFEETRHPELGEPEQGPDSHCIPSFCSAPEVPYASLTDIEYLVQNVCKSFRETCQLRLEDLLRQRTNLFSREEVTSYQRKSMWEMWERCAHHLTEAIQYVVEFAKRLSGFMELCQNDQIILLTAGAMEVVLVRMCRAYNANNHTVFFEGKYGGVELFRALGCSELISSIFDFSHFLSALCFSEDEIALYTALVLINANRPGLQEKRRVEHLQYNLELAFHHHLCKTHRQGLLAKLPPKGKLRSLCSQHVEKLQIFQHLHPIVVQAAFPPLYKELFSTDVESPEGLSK
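A Gal4/UAS one-hybrid system in insect cells: metallothionein-promoter Gal4–ROR gamma fusion plus Photinus luciferase reporter. Copper sulfate 700 uM final, 20 hr ambient incubation, luminescent detection after 10 min with reagent.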
MCF10A rereplic = inducers of DNA re-replication in MCF 10A breast cells | MCF 10A DNA re-replication, Hoechst nuclear intensity, 48 h | Potency, µM (series often up to 46.1 µM), usual class: activators | 350,000 tested, 2.9% active; also: nearly all actives have a fitted effect of over 50% in size
SW480 rerep = induces DNA re-replication in SW480 colon adenocarcinoma cells. AID 624297. Potency, µM (top dose mostly 46.1 µM), hits mostly activators. 340,000 tested, 1.8% active. SW480 DNA re-replication, Hoechst DNA content imaging, 48 h; also: nearly all actives have a fitted effect of over 55% in size
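Compounds, transferred as 23 nL by pin tool, were incubated with cells for 48 hr; DNA content per nucleus was then quantified by Hoechst staining and fluorescence plate imaging.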
IL1B secr inh = inflammasome signaling inhibition, IL-1 beta readout. AID 743279. THP-1 LPS/ATP IL-1B secretion, AlphaLISA, 16 h; stronger effect = lower value. 360,000 tested, 4.7% active. activity change, % at 57.5 µM; in the data active = activity change below about -50%; inconclusive = mostly about -30% to -49%
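Secreted IL-1B measured by AlphaLISA bead assay after 16 h compound exposure of THP-1 cells; compounds (final up to 57.5 uM) added 1 h before LPS (250 ng/mL) and ATP (1.25 mM) stimulation; lower signal means less secretion.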
Numbers stand for hits; i = inactive; ? = inconclusive; nt = no result given; [ ] = dose if it differs, or a comment. Unless noted, calls follow the shape of the dose curve; as a rule, active = well fitted curve in the direction sought with a large enough effect; inconclusive = small, poorly fitted or top-dose-only effect, or another doubt; inactive = no such curve, though single readings can be large; an effect the other way counts as inactive or inconclusive.

SMILES | Gal4-VP16 FLuc | RORg inh | MCF10A rereplic | SW480 rerep | IL1B secr inh
CCOc1cc(C(C(=O)NCC2CCCO2)N(C(=O)Cn2nnc3ccccc32)c2ccc(OC)c(OC)c2)ccc1O (centres undefined) | i | i | i | i | i
COc1ccc(C(O)c2ncc(-c3ccc4ccccc4c3)[nH]2)cc1F (centres undefined) | nt | nt | nt | nt | i
O=S(=O)(NC(=S)NC1CCCCC1)c1ccc(Br)cc1 | ? | 4.5µM | i | i | i
COCCNC(=O)c1cnn2c1NC(c1ccco1)CC2C(F)(F)F (centres undefined) | i | i | i | i | i
Clc1ccc(SCc2csc(N3CCOCC3)n2)cc1 | i | i | i | i | i
O=C(Cn1c(NCCO)nc2ccccc21)Nc1ccc2c(c1)OCCCO2 | nt | nt | i | i | i
CCC1=C2CC[C@H]3C(=O)N(c4ccccc4)C(=O)[C@H]3[C@H]2[C@@]2(Cc3ccccc3)C(=NCc3ccccc3)OC(=O)N2C1=O | i | i | nt | nt | nt
COc1cc(OC)c(OC)cc1/C=C1\CC(C)C/C(=C\c2cc(OC)c(OC)cc2OC)C1=O (centres undefined) | i | i | 16µM | ? | -84
COc1ccc(CCC(=O)Nc2cc(S(=O)(=O)N3CCOCC3)ccc2OC(C)C)cc1 | nt | nt | i | i | i
CCN(CC)CCCNC(=O)c1sc2ncn(CC(=O)Nc3ccc(C)c(Cl)c3)c(=O)c2c1C | i | i | i | 18µM | i
COc1ccc(S(=O)(=O)N(CC(=O)NCc2ccccn2)c2ccc(Cl)cc2)cc1 | i | ? | i | i | -54
Clc1cccc(CNc2ccn3nc(-c4cccs4)cc3n2)c1 | nt | nt | nt | nt | i
O=C(Nc1cccc(F)c1)Nc1nnc([C@@H]2O[C@H](CO)[C@@H](O)[C@H]2O)s1 | nt | nt | nt | nt | i
Cc1ccc(CN(Cc2cc3cccc(C)c3[nH]c2=O)C(=S)NCCCN(C)C)cc1 | i | i | i | i | -77
COC1=C[C@@H](C)C2CC3OC(=O)C[C@H]4C(C)=C(OC)C(=O)C([C@@]2(C)C1=O)[C@@]34C (some centres undefined) | i | i | nt | nt | nt
O=C(NCCN1CCOCC1)c1ccc(Cl)c(Cl)c1 | i | i | i | i | i
CC(C)CCCCCCc1ccc(O)cc1 | i | i | 30µM | i | nt
Cc1cc(N/N=C/c2ccco2)c2ccccc2n1 | i | i | i | i | i
Fc1ccccc1/C=N/n1c(COc2ccccc2)n[nH]c1=S | ? | 6.3µM | i | i | i
O=C(CC1C(=O)N(c2ccccc2)C(=O)N1Cc1ccco1)Nc1ccccc1 (centres undefined) | i | i | i | i | i
CC1CC=CC2C1C(=O)N(Cc1ccccc1)C2c1ccc2ccccc2c1Br (centres undefined) | 22.4µM | ? | nt | nt | nt
CCCS(=O)(=O)NC(=O)C1(C)CCN(C(=O)c2ccco2)C1 (centres undefined) | nt | nt | nt | nt | i
Cc1noc(C)c1-c1nc(NC2CCNCC2)c2ccccc2n1 | i | i | nt | nt | nt
Cc1ccc2occ(/C=N/NC(N)=S)c(=O)c2c1 | i | i | i | i | i
CC(=O)Nc1ccc(NC(=O)Nc2ccc3c(c2)N(C)C(=O)CS3)cc1 | i | i | i | i | ?
SMILES | Gal4-VP16 FLuc | RORg inh | MCF10A rereplic | SW480 rerep | IL1B secr inh
O=c1c2cc(F)ccc2[nH]c(=S)n1CCCN1CCOCC1 | ? | 11.2µM | i | i | i
O=C(Nc1ccccn1)c1nc(-c2ccccc2)n(-c2ccccc2)n1 | i | ? | i | i | i
Cc1cc(C)cc(NC(=O)C(=O)NCCc2c[nH]c3ccccc23)c1 | i | i | i | i | i
S=C(NC1CCCC1)N1CCN(C/C=C/c2ccccc2)CC1 | ? | ? | i | i | -65.9
O=C(CSc1cccc[n+]1[O-])c1cc2ccccc2o1 | ? | ? | i | 13µM | i
Cc1cc(CC(C)C)n(-c2nc3ccccc3c(=O)n2OCC(=O)N(C)C)n1 | 6.3µM | 2.2µM | i | i | i
Cc1noc(C)c1CSCC(=O)Nc1nc(-c2ccc(F)c(F)c2)cs1 | nt | nt | ? | i | -81
CCN(CC)C(=O)CSc1nc2cc3c(cc2c(=O)n1CCCC(=O)NCc1ccc(OC)cc1)OCO3 | i | i | i | i | i
O=C(Nc1nccs1)C1Cc2ccccc2CN1S(=O)(=O)c1ccc(F)cc1 (centres undefined) | i | ? | i[0.0737 µM] | 4.11µM | i
COc1cc(C2c3cc4c(cc3OC(NNC(N)=O)C2C)OCO4)cc(OC)c1OC (centres undefined) | nt | nt | 0.731µM | 1.3µM | -65.6
COc1ccc(N2CCN(C(=O)c3ccc(Cn4c(=S)[nH]c5ccc(N6CCOCC6)cc5c4=O)cc3)CC2)cc1 | i | i | ? | i | i
CCn1c(-c2ccc(Cl)cc2)n[nH]c1=S | 13µM | 10µM | i | i | i
Cc1ccc(N2C(=O)N(C(C)C)C(C)(C)CC2(C)O)cc1 (centres undefined) | i | i | i | i[9.22 µM] | i
Cc1ccc(S(=O)(=O)NNC2=NS(=O)(=O)c3ccccc32)c(C)c1 | i | 10µM | i | i | i
Cc1ccc(S(=O)(=O)N2CCN(c3ncnc4sccc34)CC2)cc1 | 5.01µM | ? | i | i | i
O=C(N/N=C/c1cccnc1)c1cc(Br)ccc1O | i | ? | i | i | i
COc1cc(C2c3cc4c(cc3OC(NNC(N)=S)C2C)OCO4)cc(OC)c1OC (centres undefined) | nt | nt | 1.46µM | 2.59µM | ?
COc1ccc(/C=C2\SC(=S)N(CCCC(=O)Nc3ccccn3)C2=O)cc1OC | 5.01µM | 4.47µM | i | i | i
CC1OC(O[C@H]2CC[C@]3(C)C4C=C[C@]56OC[C@@]7(CC[C@@H](C)[C@H](C)C75)[C@H](O)C[C@@]6(C)[C@]4(C)CC[C@H]3C2(C)C)C(OC2OC(CO)C(O)C(O)C2OC2OCC(O)C(O)C2O)C(O)C1O (some centres undefined) | i | 1.8µM | nt | nt | nt
COc1ccccc1N1CCN(CC(=O)Nc2cc(C)nn2-c2nc(C)cc(C)n2)CC1 | nt | nt | i | 9.2µM | i
COC(=O)C1=C(C)NC(=S)NC1c1ccc(-c2ccccc2C(=O)OC)o1 (centres undefined) | i | 18µM | ? | i | i
CN(C)C(=O)CSc1cccc2cccnc12 | ? | 10µM | ? | 5.2µM | i
Cc1ccc(-n2nc3ccc(NC(=O)/C=C/c4ccco4)cc3n2)cc1 | i | i | 12µM | ? | i
O=[N+]([O-])c1cccc(C(=Nc2ccccc2)NO)c1 | i | i | i | i | i
Cc1ccc(NC(=O)CN2C(=O)COc3ccc(S(=O)(=O)N4CCCC4)cc32)cc1C | i | i | i | i | -52
SMILES | Gal4-VP16 FLuc | RORg inh | MCF10A rereplic | SW480 rerep | IL1B secr inh
COc1cc(C(C#N)N2N=C(c3ccccc3)CC2c2ccccc2)ccc1O (centres undefined) | i | 7.9µM | ? | i | i
CC(C)(CNC(=O)c1cc2c(s1)CCCC2)N1CCOCC1 | nt | nt | i | i | i
CNC(=S)N=Nc1c(O)[nH]c2ccccc12 | ? | 3.2µM | i | i | i
O=C(N/N=C/c1c(F)c(F)c(F)c(F)c1F)c1ccc(Cn2cc(Br)cn2)o1 | i | i | ? | i | -98
O=C(O)CC1(CC(=O)N2CCOCC2)CCCC1 | i | i | i | i | i
COc1cc(CNc2ccc3[nH]c(=O)[nH]c3c2)ccc1OCC(=O)NC(C)(C)C | i | i | i | i | i
COC(=O)c1ccc2nc(-c3ccc(C)cc3)c(CC3CCCCC3)n2c1 | nt | nt | nt | nt | i
